Among the data in PubChem BioAssay are z-score values, retold here.

Activity calls are given as the source filed them.

Test [1] can be described thus: A549 cell viability effects, profiling panel, calcein-AM fluorescence, 48 h, basal (AID 1162). The conditions noted are these: higher = more signal.
Test [2] in a line: adipocyte viability effects, profiling panel, cell-based, 3T3-L1 adipocytes, calcein-AM fluorescence, 48 h, basal (AID 1163). The note with it: 3T3-L1 adipocytes viability, higher = more signal.
A short description of test [3]: HepG2 cell viability effects, profiling panel, calcein-AM fluorescence, 48 h, basal (AID 1164). The note with it: higher = more signal.
Test [4] in a line: MM1S cell viability effects, profiling panel, calcein-AM fluorescence, 48 h, basal (AID 1165).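 Also: viability of MM1S multiple myeloma cells under basal unstimulated conditions.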 The note with it: higher = more signal.
Test [5] can be described thus: basal RPMI8226 viability, no added stimulus, profiling panel, cell-based, calcein-AM fluorescence, 48 h, PK04 Diversity Set (AID 1166).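 Also: cells grown under basal conditions without added stimulus.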 The note with it: RPMI8226 myeloma viability, higher = more signal.
Test [6] is described as follows: basal HepG2 mitochondrial membrane potential changes, profiling panel, cell-based, JC-1 fluorescence, 24 h, 100 nL compound (AID 1167). The note with it: higher = more signal.
The nature of test [7]: basal 3T3-L1 adipocyte mitochondrial potential changes, profiling panel, cell-based, JC-1 fluorescence, 3T3-L1 adipocytes, 24 h, 100 nL compound (AID 1168). The conditions noted are these: JC-1 mitochondrial fluorescence, higher = more signal, called active from +8 up or from −8 down.
A short description of test [8]: basal RPMI8226 mitochondrial membrane potential changes, profiling panel, cell-based, JC-1 fluorescence, 24 h, 100 nL compound (AID 1169). The conditions noted are these: RPMI8226 myeloma, JC-1 mitochondrial potential fluorescence, higher = more signal.
Test [9] is described as follows: basal MM1S mitochondrial membrane potential changes, profiling panel, cell-based, JC-1 fluorescence, 24 h, 100 nL compound (AID 1170). The conditions noted are these: higher = more signal.
Test [10] in a line: A549 lung cancer cell viability effects, profiling panel, resazurin fluorescence, 24 h, PK04 Diversity Set (AID 1171). The note with it: higher = more signal, called active from +8 up or from −8 down.
Also: test concentration not given here.

On to `COc1ccc([Si](C)(C)[C@@H]2[C@@H](CCO)O[C@]3(C(=O)N(Cc4ccccc4)c4ccccc43)[C@H]2C)cc1`, for which the z-score in [1] is -0.617; in test [2], 0.725; in [3], -0.495; in test [4] it was -1.22; in test [5] it was -2.05; in test [6] it was 2.34. For the same molecule, the z-score is 0.358 (inactive) in test [7], -0.181 in test [8], 0.849 in [9] and -1.69 (inactive) in test [10].

On to `C[C@]1(C(=O)NCCN2CCOCC2)c2ccccc2C(=O)N(Cc2ccccc2)[C@H]1c1ccc(CO)cc1`, for which the z-score was 0.665 in test [1]; -0.337 in [2]; -0.289 in test [3]; 0.763 in test [4]; -1.71 in [5]; 1.58 in test [6]. The z-score in test [7] is -0.782 (inactive); in test [8], -0.0116; in test [9] it was -0.225; in test [10], 0.583 (inactive).

Turning to `CCOC(=O)C[C@H]1[C@H](OC(=O)c2ccccc2-c2ccccc2)[C@@H](NC(=O)c2ccc(-c3ccccc3)cc2)c2cc(OCCCO)ccc2N1C(=O)Cc1ccc(OC)cc1`, the z-score was -0.183 in test [1]; -0.367 in test [2]; 0.29 in test [3]; 0.0542 in [4]; -0.997 in [5]; 0.181 in [6]. The z-score in test [7] is -0.421 (inactive); in test [8] it was -0.616; in [9] it was 0.103; in test [10] it was 0.0911 (inactive).

`C=CC[C@]1(C(=O)NCC(O)CO)N=C(c2ccc(OCCCO)cc2)O[C@H]1c1ccccc1` (stereo not given in full): the z-score in [1] was 0.495; in [2], 0.991; in [3] it was 0.417; in [4], -0.176; in [5], 0.213; in [6], -0.0851. Also, the z-score is -0.386 (inactive) in test [7], -0.895 in test [8], 0.334 in test [9] and 0.912 (inactive) in test [10].

`Cc1ccc(S[C@]2(C(=O)O)CC(=O)N(Cc3ccccc3)[C@@H]2c2ccc(CO)cc2)cc1`: the z-score is 0.633 in test [1]; -0.671 in test [2]; -0.18 in test [3]; -0.476 in [4]; 0.607 in [5]; 0.536 in test [6]. For the same molecule, the z-score in test [7] was 0.923 (inactive); in test [8], 0.118; in test [9] it was -0.418; in test [10], 0.477 (inactive).

In the case of `C=CCN1C(=O)[C@@]2(Cc3ccccc3)N=C(c3ccc(OCCCO)cc3)O[C@H]2c2ccccc21`, the z-score in [1] is -1.38; in test [2], 1.56; in [3], -1.82; in test [4], -2.95; in test [5], -3.94; in test [6] it was -2.07. Moreover, the z-score is 1.58 (inactive) in test [7], -1.11 in test [8], -2.14 in test [9] and -1.36 (inactive) in test [10].

On to `CC(C)CNC(=O)[C@@]1(C)c2ccccc2C(=O)N(Cc2ccc(OC(F)(F)F)cc2)[C@H]1c1ccc(CO)cc1`, for which the z-score is 1.69 in test [1]; 1.68 in test [2]; 0.65 in [3]; -0.249 in [4]; -0.358 in test [5]; 3.03 in test [6]. For the same molecule, the z-score is -0.481 (inactive) in test [7], 0.862 in test [8], 1.38 in test [9] and 1.32 (inactive) in test [10].

With `COc1ccc(CCN2C(=O)[C@@]3(c4ccc([N+](=O)[O-])cc4)CC(=O)N(CC45CC6CC(CC(C6)C4)C5)[C@@H]3c3ccc(CO)cc32)cc1`, the z-score is 1.44 in test [1]; 0.0861 in [2]; 0.71 in test [3]; 0.0097 in test [4]; -0.346 in test [5]; 0.0982 in test [6]. The z-score was 0.0691 (inactive) in [7], -0.0825 in test [8], 0.997 in test [9] and 0.616 (inactive) in test [10].

Take `C[C@@H]1CC[C@H]2C(=O)N3[C@@H](CC[C@@H](C)[C@@H]3c3cccc(N4CCOCC4)c3)C(=O)N2[C@H]1c1cccc(Br)c1`: the z-score in [1] was 1.56; in test [2], 1.4; in test [3], 0.273; in test [4], -0.775; in test [5], -1.3; in [6], 3.04. The z-score was 0.37 (inactive) in test [7], -0.779 in test [8], 0.521 in [9] and 1.36 (inactive) in [10].

As for `CO[C@@H]1COC(=O)[C@H](C)NC(=O)CC=C[C@@H](C)[C@H](NS(=O)(=O)c2ccc(C)cc2)COC(=O)CC=C[C@@H]1C`, the z-score is 0.286 in test [1]; 0.624 in [2]; 0.129 in [3]; 0.287 in [4]; -0.0803 in [5]; 0.596 in test [6]. For the same molecule, the z-score in [7] was 0.523 (inactive); in [8] it was -0.296; in test [9], 0.203; in test [10] it was 0.589 (inactive).

As for `O=C1C[C@@](C(=O)NCCN2CCOCC2)(c2ccc([N+](=O)[O-])cc2)[C@@H](c2ccc(CO)cc2)N1C1CCCCC1`, the z-score in test [1] is 1.16; in test [2], 0.936; in [3], 0.339; in test [4], 0.324; in [5], 0.633; in [6], 0.899. Further, the z-score is 0.295 (inactive) in [7], 0.36 in [8], 1.22 in test [9] and 0.981 (inactive) in [10].

On to `COc1ccc(-c2ccccc2[C@@H]2N[C@H](C(=O)O)CC[C@H]2C)cc1`, for which the z-score in test [1] was 0.212; in test [2], 1.63; in test [3], -0.428; in [4] it was 1.09; in [5] it was -0.372; in test [6], 0.924. In addition, the z-score in test [7] is 0.366 (inactive); in [8] it was 0.1; in [9], 0.614; in test [10], 0.597 (inactive).

Turning to `Cc1ccc(S[C@]2(C(=O)NCCCN(C)C)CC(=O)N(Cc3ccccc3)[C@@H]2c2ccc(CO)cc2I)cc1`, the z-score in [1] is 1.03; in test [2], 0.927; in [3] it was 0.914; in test [4], -3.64; in [5] it was -2.38; in [6], 1.65. Further, the z-score in [7] was -0.645 (inactive); in test [8] it was -0.643; in test [9] it was -0.822; in test [10], 0.0027 (inactive).

For the molecule `COc1cc(Cc2cc3c(c(CCc4ccccc4)n2)[Si](C(C)C)(C(C)C)OC3)cc(OC)c1OC`, the z-score is 0.557 in [1]; -1.22 in test [2]; -0.202 in [3]; -2.17 in test [4]; -4.13 in [5]; 0.756 in [6]. Also, the z-score in [7] was -0.411 (inactive); in test [8] it was -0.799; in test [9], -0.234; in test [10] it was 2.12 (inactive).

Consider `COc1ccc([Si](C)(C)[C@H]2[C@H](CCO)O[C@@]3(C(=O)N(Cc4ccccc4)c4ccc(N5C(=O)c6cccc7cccc5c67)cc43)[C@@H]2C)cc1`, for which the z-score is 0.318 in [1]; 0.535 in test [2]; -2.11 in test [3]; -1.02 in test [4]; -3.03 in [5]; 1.63 in test [6]. Besides, the z-score in test [7] is 2.08 (inactive); in [8], -0.815; in test [9], -0.923; in test [10], -1.46 (inactive).

For the molecule `NC(=O)[C@H]1[C@@H]2C(=O)O[C@@H](c3ccccc3)[C@@H](c3ccccc3)N2[C@@H](c2ccc(O)cc2)[C@]12C(=O)Nc1ccc(C#CCCO)cc12`, the z-score in [1] was -0.191; in [2], -0.0912; in [3] it was 0.0926; in test [4] it was -0.664; in test [5] it was 0.0381; in [6], -1.59. In addition, the z-score in test [7] is -0.699 (inactive); in [8], -0.583; in test [9], 0.196; in test [10] it was -0.0774 (inactive).
